Our source for the activity change, negative = inhibition and Potency values is PubChem BioAssay AID651784 (National Center for Advancing Translational Sciences (NCATS), 2012).

Results filed as inconclusive are left out. The source made the active and inactive calls. Calls come from the whole dose curve; as a rule, active = well fitted inhibition curve with a large enough effect; inconclusive = small, poorly fitted or top-dose-only effect; inactive = no such curve, though single readings can be large or run the other way.
Potency is the fitted concentration of half-maximal effect.

The experiment can be described thus: Acumen qHTS Assay for Inhibitors of the mTORC1 Signaling Pathway in MEF (Tsc2-/-, p53-/-) Cells: Hit Validation.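 For activity change, negative = inhibition: cells exposed to compound for 24 hours; plate controls were DMSO for no effect and 7.5 nM rapamycin control for full effect.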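 Note: phospho-rpS6 Ser235/236 immunofluorescence normalized to propidium iodide cell count; nearly all actives have a fitted effect of over 65% in size.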 Particulars: Acumen imaging; activity change, negative = inhibition: at 37.3 µM (top of the series). For orientation: In qHTS, concentration-response curves come from the screen itself.
In the case of `CC(=O)N1CCCc2cc(S(=O)(=O)N(Cc3ccccc3)C(C)C)ccc21`, the activity change, negative = inhibition was -22.8%.
The same measure, in the same setting: with `CCc1nn(CC(=O)NCc2ccccc2Cl)c(=O)c2cccn12` the figure was 3.65%.
Still for that read-out and setting: in the case of `COc1cc(C)ccc1OCCn1c(-c2ccc(Cl)cc2)nc2ccccc2c1=O` it was -1.14%; in that of `CCOc1cc(C2CC(=O)Nc3cc4c(cc32)OCCO4)ccc1O` (configuration not stated), 3.9%.
On to `COc1ccc(OCC(=O)NCc2ccc3c(c2)CCN3C(=O)c2ccccc2)cc1`, for which the Potency is 16.5 µM (active).
As for `CCOc1ccccc1NC(=O)c1cn(C2CCCC2)c(=O)c2c1c1ccccc1n2C`, the activity change, negative = inhibition is -10.9%.
The same measure, in the same setting: in the case of `COc1ccc(S(=O)(=O)N(CCc2ccccc2)CC(=O)Nc2cccc(OC)c2)cc1` it was -19.2%.
Still for that read-out and setting: in the case of `COc1ccc(-c2cc(C(F)(F)F)nc(S(C)(=O)=O)n2)cc1` it was -88.8%; in that of `O=S(=O)(c1cccc2cnccc12)N1CCCNCC1`, -7.7%.
As for `COC(=O)CN1C(=O)C(C)(C)c2cc(S(=O)(=O)Nc3ccc(Br)cc3F)ccc21`, the Potency was 9.27 µM (active).
Turning to `Cc1cccn2c(Nc3ccccc3)c(-c3cccs3)nc12`, the activity change, negative = inhibition worked out at 26.1%.
On to `CCCCS(=O)(=O)c1oc(-c2ccc(F)cc2)nc1S(=O)(=O)c1ccc(C)cc1`, for which the Potency was 4.65 µM (active).
For the compound `O=C(CN(CCc1ccccc1)S(=O)(=O)c1ccccc1)NCc1ccc(Cl)cc1`, the activity change, negative = inhibition is -3.71%.
In the case of `CCS(=O)(=O)c1oc(-c2ccc(F)cc2)nc1S(=O)(=O)c1ccccc1`, the Potency was 0.369 µM (active).
`COc1cccc(-c2oc3ccc(C)cc3c(=O)c2O)c1`: the activity change, negative = inhibition is -44.4%.
On to `COc1ccc(Cl)cc1NC(=O)CCCS(=O)(=O)c1nc(-c2ccc(OC)c(OC)c2)cc(C(F)(F)F)n1`, for which the Potency is 10.4 µM (active).
As for `Cc1nn(CC(=O)NCc2ccccc2Cl)c(=O)c2cccn12`, the activity change, negative = inhibition amounted to 6.27%.
For the compound `CCOC(=O)c1c(NC(=O)c2ccc(S(=O)(=O)N(CCOC)CCOC)cc2)sc2c1CC(C)(C)NC2(C)C`, the Potency is 8.26 µM (active).
Turning to `COC(=O)c1ccccc1NC(=O)c1nc(S(=O)(=O)Cc2cccc(C)c2)ncc1Cl`, the Potency was 4.14 µM (active).
The same measure, in the same setting: in the case of `COC(=O)c1c(C)oc2ccc(N(C(=O)c3ccncc3)S(=O)(=O)c3ccc(OC)cc3)cc12` it was 1.85 µM (active).
On to `Cc1cccc(N2CCN(C(=O)C3CCN(C(=O)c4cc5sccc5n4C)CC3)CC2C)c1` (configuration not stated), for which the activity change, negative = inhibition was -39.1%.
As to `CCCCn1c(=N)n(CCOc2ccccc2OC)c2ccccc21`, the Potency is 4.65 µM (active).
Regarding `Cc1ccc(-c2nnc(Nc3ccc(O)cc3)c3ccccc23)cc1S(=O)(=O)N1CCCCC1`, the activity change, negative = inhibition was -11.6%.
Turning to `Cc1c(C(=O)OC2CCC(C)CC2)[nH]c2c1C(=O)CC(c1ccccc1Cl)C2` (configuration not stated), the activity change, negative = inhibition was -43.7%.
In the case of `Cc1cccc(NS(=O)(=O)c2ccc3[nH]c4c(c3c2)CCCCCC4)c1`, the Potency is 5.21 µM (active).
Same read-out and setting: in the case of `CCOc1ccccc1NS(=O)(=O)c1ccc(-c2cnc(C3CC3)o2)cc1` it was 0.464 µM (active).
The same measure, in the same setting: with `N=c1n(CCN2CCCCC2)c2ccccc2n1CC(O)COc1ccc(Cl)cc1Cl` (configuration not stated) the figure was 5.21 µM (active).
On to `Cc1ccc2oc(-c3ccc(Cl)cc3)c(O)c(=O)c2c1`, for which the activity change, negative = inhibition is -44.5%.
On to `CCCCOc1cccc(C(=O)N(Cc2cccs2)c2ccc(OC)cc2)c1`, for which the Potency was 16.5 µM (active).
Still for that read-out and setting: in the case of `CCOC(=O)c1ccc(NC(=O)c2nc(S(=O)(=O)Cc3ccccc3)ncc2Cl)cc1` it was 4.65 µM (active).
Consider `CCCCNC(=O)CSc1nc2nc(C)c(Cc3ccccc3C)c(C)n2n1`, for which the activity change, negative = inhibition came out at 7.74%.
The same measure, in the same setting: in the case of `CC(C)OCCCn1c(=O)c2ccccc2n2c(-c3ccc(F)cc3)nnc12` it was 17.3%.
Turning to `COc1ccccc1NC(=O)CSc1ccc(-c2ccccn2)nn1`, the Potency was 11.7 µM (active).
With `CCSc1oc(-c2ccc(F)cc2)nc1S(=O)(=O)c1ccc(C)cc1`, the activity change, negative = inhibition was -25.8%.
On the same count and under the same terms, with `COC(=O)c1ccccc1NC(=O)CCS(=O)(=O)c1nc(-c2ccc3c(c2)OCO3)cc(C(F)(F)F)n1` the figure was -88.3%.
On the same count and under the same terms, with `Cc1ccc(NC(=O)c2c(NC(=O)C(F)(F)F)sc3c2CCCCC3)cc1` the figure was -36.6%; with `COc1cc(Cl)c(C)cc1NC(c1ccccc1)c1nnc(-c2ccccc2Cl)o1` (configuration not stated), -9.11%.
